Data as given in PubChem BioAssay.
The source made the active and inactive calls.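 How the source made its calls, unless noted: active means NADPH fluorescence slope more negative than the mean of all samples by about 3 SD, 99.7% confidence; inactive means the rest.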

Columns and labels:
[1] = inhibitors of TNFa-induced NFkB p65 translocation, primary screen, imaging, HUVEC, MLSMR starter and 10KST1 sets (AID 438;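 active means inhibition above 20% together with a positive visual image hit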;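 further: compound added about 3h40 before a 20 min TNFalpha stimulation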;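 on inhibition: signal is the nuclear over cytoplasmic p65 intensity ratio per well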); settings: HUVEC TNFa-induced p65 nuclear translocation; cell count: measured here: nuclei count (cytotoxicity indicator), at 2.08 µM; inhibition: at 2 µM, stronger effect = higher value, 0% TNFa-plus-vehicle, 100% no-TNFa wells
[2] = inhibitors of mutant huntingtin aggregation, primary screen, imaging, exon1htt(103Q)mCFP cells, high-content imaging (AID 483;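 active means visual image review flags a hit and inhibition of aggregation exceeds 20%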;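 further: compound exposure lasted 3 days before fixation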;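 on nuclei count: percent of the per-plate median nuclei count of sample wells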); settings: exon1htt(103Q)mCFP cell line, aggregate imaging, at 2 µM; inhibition of aggregation: stronger effect = higher value; nuclei count: measured here: cell count, toxicity
[3] = inhibitors of E-selectin induction by TNFa, primary screen, imaging, HUVEC, immunofluorescence, MLSMR starter and 10KST1 sets (AID 487;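 active means visually confirmed hit in the image check and inhibition above 20%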;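 on inhibition: signal is fraction of cell area covered by stained E-selectin grains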;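 on nuclei count: 100% = median nuclei count of all wells on the same plate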); settings: HUVEC TNFalpha-induced E-selectin immunofluorescence imaging, at 2 µM; inhibition: stronger effect = higher value; nuclei count: measured here: cell number, toxicity
[4] = target: Voltage-gated potassium channel subunit beta-2 (Rattus norvegicus) (UniProt P62483); experiment: KvBeta enzyme negative modulators, primary screen, biochemical, NADPH fluorescence (AID 622;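 active means fluorescence slope higher than the sample average by over 3 SD, cut at about -0.22 in these data, passing the limit was not always enough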;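 further: slope of raw intensity against log time taken from 70 to 1610 s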); settings: recombinant KvBeta, 4-cyanobenzaldehyde reduction, at 10 µM, stronger effect = higher value
[5] = target: Voltage-gated potassium channel subunit beta-2 (Rattus norvegicus) (UniProt P62483); experiment: KvBeta positive modulators, primary screen, biochemical, NADPH fluorescence (AID 623); settings: Recombinant KvBeta, NADPH fluorescence decrease slope, 10 min; at 10 µM; stronger effect = lower value;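 further: fluorescence intensity change per second fitted from 20 to 320 s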
[6] = target: Alpha-2C adrenergic receptor (Homo sapiens) (UniProt P18825); experiment: modulators of alpha2C/GIRK thallium flux, primary screen, cell-based, HEK293 alpha2C/GIRK1/2 (AID 624;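 active means fluorescence slope after compound addition differing from the mean of all screened samples at 99.7% confidence, in either direction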;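 further: slope of fluorescence ratio to pre-addition baseline per second over 15 to 24 s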); settings: thallium flux BTC fluorescence, at 10 µM, actives lie on both sides
[7] = inhibitors of Sendai virus-induced IRF3 signaling, primary screen, TLR/RLR signaling modifier project, cell-based, Sendai virus stimulus, luciferase, 10K MLSCN set (AID 602276;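 active means inhibition at or above 50% at 10 µM; inactive means inhibition below 50%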;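 further: firefly luciferase from ISG56 promoter only with Renilla not read in this screen; 0% = Sendai virus plus DMSO and 100% = medium plus DMSO without virus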); settings: HEK293 RL24 IRF3 luciferase reporter, at 10 µM, stronger effect = higher value
[8] = inhibitors of poly I:C-induced TLR3 signaling, primary screen, cell-based, poly I:C stimulus, luciferase, 10K MLSCN set (AID 602277;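 active means inhibition of the reporter signal at or above 50%; inactive means inhibition below 50%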); settings: HEK293-TLR3 RL24 IRF3 luciferase reporter, at 10 µM, stronger effect = higher value

Sequence of Voltage-gated potassium channel subunit beta-2 (Rattus norvegicus) (P62483 whole entry, looked up): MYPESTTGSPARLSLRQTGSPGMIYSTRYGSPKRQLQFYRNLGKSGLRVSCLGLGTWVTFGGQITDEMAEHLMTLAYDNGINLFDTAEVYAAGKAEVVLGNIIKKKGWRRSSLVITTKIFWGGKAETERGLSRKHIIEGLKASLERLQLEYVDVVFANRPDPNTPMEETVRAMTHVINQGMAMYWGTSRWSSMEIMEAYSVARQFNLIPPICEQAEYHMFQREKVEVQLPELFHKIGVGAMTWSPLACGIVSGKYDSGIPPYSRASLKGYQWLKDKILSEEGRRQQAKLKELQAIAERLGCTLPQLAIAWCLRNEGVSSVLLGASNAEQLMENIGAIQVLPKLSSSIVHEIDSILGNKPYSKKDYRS
Sequence of Alpha-2C adrenergic receptor (Homo sapiens) (P18825 whole entry, looked up): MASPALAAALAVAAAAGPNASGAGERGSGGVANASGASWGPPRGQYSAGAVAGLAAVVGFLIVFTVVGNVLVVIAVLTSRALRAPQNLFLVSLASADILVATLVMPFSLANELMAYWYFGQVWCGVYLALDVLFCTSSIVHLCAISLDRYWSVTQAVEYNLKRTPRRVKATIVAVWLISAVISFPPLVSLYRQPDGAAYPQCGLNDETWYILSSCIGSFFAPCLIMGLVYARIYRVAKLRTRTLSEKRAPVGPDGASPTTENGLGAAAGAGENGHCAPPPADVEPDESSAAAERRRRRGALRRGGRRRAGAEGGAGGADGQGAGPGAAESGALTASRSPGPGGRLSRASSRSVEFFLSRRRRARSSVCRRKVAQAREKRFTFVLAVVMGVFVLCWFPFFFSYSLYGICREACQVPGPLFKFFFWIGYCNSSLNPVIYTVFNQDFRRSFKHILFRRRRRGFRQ

SMILES	cell count [1]	inhibition [1]	inhibition of aggregation [2]	nuclei count [2] [%]	inhibition [3]	nuclei count [3] [%]	fluorescence slope [4]	NADPH fluorescence slope [5]	slope [6]	inhibition [7]	inhibition [8]
Cc1cc(=O)oc2c1c(C)nn2-c1ccc(C(=O)OC(C)C)cc1	741	-2.9% (inactive)	-39.6% (inactive)	106	-67.2% (inactive)	106	-0.529 (inactive)	-1.2e-05 (inactive)	0.00612 (inactive)	8% (inactive)	26.1% (inactive)
Nc1nc(-c2ccc(Br)s2)c(Br)s1	579	-10.7% (inactive)	5.7% (inactive)	102	18.6% (inactive)	98	-0.507 (inactive)	2.9e-05 (inactive)	0.00465 (inactive)	1.12% (inactive)	2.3% (inactive)
COc1ccc(Oc2nc(Oc3ccc(OC)cc3)nc(Oc3ccc(OC)cc3)n2)cc1	320	-5.1% (inactive)	-10.7% (inactive)	109	-4.6% (inactive)	106	-0.536 (inactive)	-1.9e-06 (inactive)	0.00755 (inactive)	3.19% (inactive)	11.5% (inactive)
CCOC(=O)c1cc2c(=O)n3ccccc3nc2n(CC2CCCO2)c1=NC(C)=O (stereo not drawn)	617	3.1% (inactive)	18.5% (inactive)	86.7	22.2% (inactive)	100	-0.441 (inactive)	-1.3e-05 (inactive)	0.00574 (inactive)	9.86% (inactive)	10.8% (inactive)
c1coc(CN(Cc2cccs2)Cc2nnnn2C2CCCCC2)c1	394	-10.4% (inactive)	26.1% (inactive)	119	-12.8% (inactive)	97.7	-0.571 (inactive)	1.3e-05 (inactive)	0.00524 (inactive)	19.6% (inactive)	24.5% (inactive)
CCOC(=O)c1ccc(NC(=O)CCc2nc(-c3cccc(C)c3)no2)cc1	387	12.6% (inactive)	-10.1% (inactive)	102	-1% (inactive)	100	-0.565 (inactive)	-6.8e-05 (inactive)	0.00651 (inactive)	-14.6% (inactive)	-24% (inactive)
CCOc1ccc(C2C(C#N)=C(N)Oc3cc(C)n(Cc4ccco4)c(=O)c32)cc1OC (stereo not drawn)	746	2.4% (inactive)	9.6% (inactive)	74	-11.3% (inactive)	105	-0.491 (inactive)	-2e-05 (inactive)	0.00471 (inactive)	7.22% (inactive)	11.1% (inactive)
Cc1cc(C)c(S(=O)(=O)Nc2cccnc2)c(C)c1	610	-4.7% (inactive)	-11.3% (inactive)	119	-20.4% (inactive)	113	-0.614 (inactive)	-5.3e-05 (inactive)	0.00327 (inactive)	17.2% (inactive)	15.7% (inactive)
CCn1c(SCC(=O)Nc2cc(C)ccc2C)nc2c(c1=O)SC(C)C2 (stereo not drawn)	680	-8.2% (inactive)	-17.3% (inactive)	98	-39.2% (inactive)	110	-0.584 (inactive)	-2.9e-05 (inactive)	0.0063 (inactive)	-13.9% (inactive)	2.03% (inactive)
CC1CCCCC1NC(=O)c1nn(C)c(=O)c2ccccc12 (stereo not drawn)	361	0.7% (inactive)	0.4% (inactive)	105	13.7% (inactive)	88.6	-0.621 (inactive)	1.8e-06 (inactive)	0.00592 (inactive)	-1.74% (inactive)	2.78% (inactive)
Clc1cccc(-c2nnc(-c3ccccc3)o2)c1	610	-15.9% (inactive)	-13.5% (inactive)	110	4.7% (inactive)	124	-0.391 (inactive)	3.1e-05 (inactive)	0.00595 (inactive)	-18.1% (inactive)	-47% (inactive)
CCN(CC)CCCN1C(=O)C(O)=C(C(C)=O)C1c1cccc(OC)c1 (stereo not drawn)	468	7.8% (inactive)	3.9% (inactive)	97.3	-142% (inactive)	105	-0.367 (inactive)	-4.4e-05 (inactive)	0.00698 (inactive)	11.2% (inactive)	13.5% (inactive)
N#Cc1c(NCc2ccccc2)ccnc1NCc1cccnc1	720	2.9% (inactive)	-8.3% (inactive)	104	67.5% (active)	80.8	-0.288 (inactive)	-6.2e-05 (inactive)	0.00541 (inactive)	-0.363% (inactive)	-44.8% (inactive)
O=C(CSc1nnc(CNC(=O)c2cccs2)o1)Nc1cccc(C(F)(F)F)c1	262	3.8% (inactive)	-12.8% (inactive)	78.7	-14.2% (inactive)	111	-0.379 (inactive)	-5.5e-05 (inactive)	0.00592 (inactive)	6.93% (inactive)	19.8% (inactive)
COc1ccc2c(c1)C(=O)N(c1ccccc1OC)C(=O)C2	320	-3.9% (inactive)	-3.2% (inactive)	80.8	-22% (inactive)	110	-0.401 (inactive)	-3.7e-05 (inactive)	0.0052 (inactive)	14.7% (inactive)	10.2% (inactive)
C/C=C/Cn1c(Br)nc2c1c(=O)[nH]c(=O)n2C	650	10.6% (inactive)	-10.8% (inactive)	73	20.1% (inactive)	103	-0.625 (inactive)	-4.7e-05 (inactive)	0.00443 (inactive)	15.1% (inactive)	10.7% (inactive)
CCN1C(=O)C2(C(C#N)=C(N)Oc3n[nH]c(C(C)C)c32)c2ccccc21 (stereo not drawn)	679	-4.5% (inactive)	-20.7% (inactive)	104	2.2% (inactive)	97	-0.485 (inactive)	-3.1e-05 (inactive)	0.005 (inactive)	20.9% (inactive)	21.2% (inactive)
CCC(C)(C(=O)NC1CCCCC1)N(Cc1ccco1)C(=O)c1ccc2c(c1)OCO2 (stereo not drawn)	593	-9.3% (inactive)	-2.7% (inactive)	80.7	25.6% (inactive)	95.5	-0.423 (inactive)	-7.4e-06 (inactive)	0.00563 (inactive)	21.1% (inactive)	49.5% (inactive)
COc1cc(OC)c(C2C(C#N)=C(N)OC3=C2C(=O)CC(C)(C)C3)cc1OC (stereo not drawn)	407	-2.7% (inactive)	22.2% (inactive)	88.4	-27.1% (inactive)	104	-0.501 (inactive)	-3.5e-05 (inactive)	0.00648 (inactive)	-2.62% (inactive)	5.85% (inactive)
c1ccc(-c2nn3c(Cn4nnc5ccccc54)nnc3s2)nc1	574	2.1% (inactive)	3.4% (inactive)	103	13.7% (inactive)	82.3	-0.425 (inactive)	-2.3e-05 (inactive)	0.0044 (inactive)	-11.7% (inactive)	-3.15% (inactive)
Cc1nc(CCNC(=O)c2ccccc2)cs1	347	-6% (inactive)	4.7% (inactive)	102	-51.1% (inactive)	127	-0.486 (inactive)	9.5e-06 (inactive)	0.00492 (inactive)	9.26% (inactive)	-2.39% (inactive)
CCOC(=O)C1=C(CS(=O)(=O)c2ccc(F)c(C)c2)NC(=O)NC1c1ccc(O)c(O)c1 (stereo not drawn)	619	-0.8% (inactive)	8.1% (inactive)	112	-35.7% (inactive)	116	-0.576 (inactive)	-2.4e-05 (inactive)	0.00703 (inactive)	-1.61% (inactive)	5.18% (inactive)
CCOC(=O)C1=C(C)NC(=O)NC1c1ccc(OCCO)c(OC)c1 (stereo not drawn)	634	-12.8% (inactive)	-2.9% (inactive)	102	30.3% (inactive)	89.2	-0.468 (inactive)	-4.3e-05 (inactive)	0.00652 (inactive)	-1.76% (inactive)	25.5% (inactive)
Cc1nc2sc(C(c3ccc(Br)cc3)N3CC(C)OC(C)C3)c(O)n2n1 (stereo not drawn)	260	-5.4% (inactive)	-0.8% (inactive)	106	-6.9% (inactive)	114	-0.437 (inactive)	-6.3e-05 (inactive)	0.00564 (inactive)	4.21% (inactive)	17.4% (inactive)
COc1ccc(C(=O)NCCc2nnc(SCc3nc4ccccc4c(=O)[nH]3)n2C)cc1	357	-6.6% (inactive)	-8.1% (inactive)	101	-85.5% (inactive)	112	-0.501 (inactive)	-3.6e-05 (inactive)	0.00496 (inactive)	18.2% (inactive)	18.8% (inactive)
Cc1ccc(Cn2c(NCCc3ccccc3)nc3c2c(=O)n(C)c(=O)n3C)cc1	368	6.8% (inactive)	6.1% (inactive)	98.7	-203% (inactive)	108	-0.597 (inactive)	-6.3e-06 (inactive)	0.00517 (inactive)	34.6% (inactive)	29.6% (inactive)
CCOC(=O)c1sc(NC(=O)CSc2nnc(-c3ccc(OC)cc3)n2CCOC)nc1C	633	12.1% (inactive)	12.9% (inactive)	88.1	-89.1% (inactive)	140	-0.481 (inactive)	1.3e-05 (inactive)	0.00672 (inactive)	13.8% (inactive)	24.5% (inactive)
O=C1CCCN1CCCNc1ncnc2c1[nH]c1ccc(Cl)cc12	465	0.8% (inactive)	-18.4% (inactive)	101	-164% (inactive)	119	-0.391 (inactive)	3.6e-05 (inactive)	0.00715 (inactive)	-14.5% (inactive)	-66.1% (inactive)
